Rows were chosen to be rich in hits. Some 19% of all compounds tested hit in one or more screens of this group.
DT40 TDP1 CPT – DT40-hTDP1 cell growth loss with CPT; Potency, µM (titrated, usually from 46.2 µM), actives largely listed as inhibitors; chicken DT40 Tdp1-/-;hTDP1 cells + 20 nM CPT, ATP luminescence, 48 h; 420,000 compounds, 12% hits; note: nearly all actives have a fitted effect of over 55% in size
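Chicken DT40 Tdp1-/- cells complemented with human TDP1, 400 cells/well, exposed to compounds plus 20 nM camptothecin for at least 48 h at 37 C; viability read as ATP content by CellTiter-Glo luminescence.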
TDP1 inh – TDP1 (human) enzyme inhibition; Q9NUW8; recombinant TDP1, AlphaScreen DNA substrate cleavage; Potency, µM (doses to about 130 µM), actives largely listed as inhibitors; 350,000 compounds, 0.28% hits; note: nearly all actives have a fitted effect of over 40% in size
Target sequence (Q9NUW8 whole entry, looked up): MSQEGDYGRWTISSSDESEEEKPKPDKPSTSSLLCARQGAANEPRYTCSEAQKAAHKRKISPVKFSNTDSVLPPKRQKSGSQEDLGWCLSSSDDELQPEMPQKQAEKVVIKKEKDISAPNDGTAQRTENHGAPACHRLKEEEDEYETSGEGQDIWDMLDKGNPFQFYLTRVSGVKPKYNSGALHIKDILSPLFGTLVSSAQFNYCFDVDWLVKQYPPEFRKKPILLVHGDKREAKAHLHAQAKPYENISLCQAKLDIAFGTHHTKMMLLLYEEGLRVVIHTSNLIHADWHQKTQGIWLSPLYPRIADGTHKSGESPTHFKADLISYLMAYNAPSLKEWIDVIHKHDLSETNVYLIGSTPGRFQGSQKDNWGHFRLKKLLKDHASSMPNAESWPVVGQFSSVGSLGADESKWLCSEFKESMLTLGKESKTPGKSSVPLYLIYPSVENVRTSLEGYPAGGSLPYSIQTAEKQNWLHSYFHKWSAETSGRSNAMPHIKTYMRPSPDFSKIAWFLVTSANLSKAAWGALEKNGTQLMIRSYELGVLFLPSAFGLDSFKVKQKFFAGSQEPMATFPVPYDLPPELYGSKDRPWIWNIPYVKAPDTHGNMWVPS
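Signal: AlphaScreen proximity between streptavidin donor and anti-FITC acceptor beads on intact substrate. Reaction: Tdp1 1 nM, substrate 15 nM final, 5 min RT after 15 min compound preincubation.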
TDP1 cell noCPT – qHTS for Inhibitors of human tyrosyl-DNA phosphodiesterase 1 (TDP1): qHTS in cells in absence of CPT; DT40 Tdp1-/- hTDP1 cells, no CPT, ATP luminescence, 48 h; Potency, µM (highest dose often 46.2 µM), usual class: inhibitors; 420,000 compounds, 15% hits; AID 686978, 2013; note: nearly all actives have a fitted effect of over 55% in size
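Seeded 400 DT40-hTDP1 cells/well (vehicle DMSO, no 20 nM CPT); pinned compounds; ≥48 hr at 37 °C; CellTiter-Glo luminescence as viability measure.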
IL1B secr inh – inflammasome signaling inhibition, IL-1 beta readout | THP-1 LPS/ATP IL-1B secretion, AlphaLISA, 16 h; stronger effect = lower value | activity change, % at 57.5 µM | 360,000 compounds, 4.7% hits | AID 743279; in the data active = activity change below about -50%; inconclusive = mostly about -30% to -49%
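THP-1 cells pretreated 1 hr with compounds (up to 57.5 uM final), then stimulated with LPS (250 ng/mL final) plus ATP (1.25 mM final); secreted IL-1B measured by AlphaLISA after 16 hr, decreased signal indicating inhibition.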
Giardia kill – Giardia lamblia killing; Giardia lamblia trophozoite viability; activity change, % at 7.66 µM, hits read low; 340,000 compounds, 0.15% hits; AID 540267; in the data active = activity change below about -80%; inconclusive = between about -30% and that limit;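 note: parasites exposed to compound for two days anaerobically before the ATP read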
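Each well holds 100 Giardia trophozoites and compound. After two days (48 hrs) at 37 deg C in anaerobic conditions, ATP is quantified by luminescence.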
ELG1 repair inh – inhibitors of ELG1-dependent DNA repair in HEK293T cells; Potency, µM (titrated, usually from 46.1 µM), actives largely listed as inhibitors; 330,000 compounds, 2.3% hits; HEK293T ELG1-luciferase reporter, luminescence, 16 h; DNA damage induced by 5-fluorouridine; note: nearly all actives have a fitted effect of over 55% in size
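HEK293T cells expressing luciferase-tagged ELG1 (2,000/well) received 5-Fluorouridine plus compound or DMSO for 16 hr at 37 °C. Luciferase was read by ONE-Glo luminescence after 30 min at room temperature.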
Large screens that a line does not name were inactive. Unless noted, calls come from the whole dose curve; as a rule, active = well fitted curve in the direction sought with a large enough effect; inconclusive = small, poorly fitted or top-dose-only effect, or another doubt; inactive = no such curve, though single readings can be large; an effect the other way counts as inactive or inconclusive.

Cc1ccc(C(=O)NCCc2ccc(S(=O)(=O)N3CCCC3)cc2)cc1	none
O=S(=O)(c1ccccc1)c1nnn2c1nc(NC1CCN(Cc3ccccc3)CC1)c1ccccc12	DT40 TDP1 CPT 5.8µM, TDP1 cell noCPT 8.2µM, IL1B secr inh inconclusive, ELG1 repair inh inconclusive
Cc1ccc(CNC(=O)CSc2nc(=O)n3cccc(C)c3n2)cc1	none (no result: TDP1 inh)
COc1ccccc1Nc1ncc(C(=O)N2CCN(Cc3ccc(OC)c(OC)c3OC)CC2)c2ccccc12	DT40 TDP1 CPT 18.4µM, TDP1 cell noCPT inconclusive, IL1B secr inh -72.6, ELG1 repair inh inconclusive
COC(=O)[C@@H](N)Cc1ccc(O)c(O)c1	DT40 TDP1 CPT 27µM, TDP1 cell noCPT inconclusive
O=C(CSc1cccc2cccnc12)Nc1ccc(S(=O)(=O)N2CCOCC2)cc1	DT40 TDP1 CPT inconclusive, TDP1 cell noCPT inconclusive, IL1B secr inh -101 (no result: TDP1 inh)
COc1ccccc1CNC(=O)c1cccc(S(=O)(=O)N(C)c2ccccc2)c1	DT40 TDP1 CPT 25.9µM, TDP1 cell noCPT inconclusive, ELG1 repair inh inconclusive
O=C(NCCC1=CCCCC1)c1ccc2c(c1)N(Cc1cccc(Cl)c1)C(=O)c1ccccc1S2=O (stereo not given)	DT40 TDP1 CPT inconclusive, TDP1 cell noCPT inconclusive (no result: IL1B secr inh, Giardia kill, ELG1 repair inh)
Cc1ccc(C)c(N2CCN(C(=O)Cn3c(-c4cccs4)cc4ccccc43)CC2)c1	DT40 TDP1 CPT inconclusive, TDP1 cell noCPT inconclusive (no result: IL1B secr inh, Giardia kill, ELG1 repair inh)
CC(=O)c1cccc(NC(=O)c2cc(-c3ccco3)nc3ccccc23)c1	DT40 TDP1 CPT 13µM, TDP1 cell noCPT 18µM, ELG1 repair inh inconclusive (no result: TDP1 inh)
O=C(CCC(=O)N1Cc2ccccc2Oc2ncccc21)NCc1cccc(Cl)c1	DT40 TDP1 CPT inconclusive (no result: IL1B secr inh, Giardia kill, ELG1 repair inh)
CCC(=O)NC(c1ccc(N(C)C)cc1)c1c(O)ccc2ccccc12 (stereo not given)	TDP1 cell noCPT inconclusive, ELG1 repair inh inconclusive
COc1ccc2c(c1)c(C(=O)CN1CCc3ccccc3C1)c(C)n2C	DT40 TDP1 CPT inconclusive, TDP1 cell noCPT 21µM
CCN(c1ccccc1)S(=O)(=O)c1ccc(C(=O)N(C)CCc2ccc(OC)c(OC)c2)cc1	DT40 TDP1 CPT inconclusive, TDP1 cell noCPT 20.6µM, ELG1 repair inh inconclusive
O=C(NCc1cccnc1)C(C(=O)c1ccc(F)cc1)n1ccccc1=O (stereo not given)	none
Cc1ccc(C(=O)Nc2nnc(SCc3cc(=O)n4ccc(C)cc4n3)s2)cc1	none (no result: IL1B secr inh, Giardia kill, ELG1 repair inh)
O=C(Nc1cccc(Cl)c1Cl)c1cc(S(=O)(=O)N2CCC3(CC2)OCCO3)ccc1F	DT40 TDP1 CPT inconclusive, TDP1 cell noCPT 23µM (no result: IL1B secr inh, Giardia kill, ELG1 repair inh)
C/C(=N\NC(=O)C1COc2ccccc2O1)c1ccc(N2CCOCC2)cc1 (stereo not given)	none
CC1CCc2c(sc(NC(=O)COc3ccccc3)c2C(=O)Nc2ccccc2Cl)C1 (stereo not given)	none (no result: IL1B secr inh, Giardia kill, ELG1 repair inh)
CCC(Sc1nncn2c1cc1sccc12)C(=O)Nc1cccc(OC)c1 (stereo not given)	DT40 TDP1 CPT inconclusive, TDP1 cell noCPT 23µM (no result: IL1B secr inh, Giardia kill, ELG1 repair inh)
O=C(CCNC(=O)c1ccc(Cl)cc1)NCCCN1CCOCC1	none
O=C(CSCc1ccc(F)cc1)N1CCN(c2ccc(F)cc2)CC1	DT40 TDP1 CPT inconclusive, TDP1 cell noCPT 13µM
Cc1ccc(-c2cc(C(F)F)n3ncc(C(=O)N4CCN5CCCC5C4)c3n2)cc1 (stereo not given)	DT40 TDP1 CPT 15µM, TDP1 cell noCPT inconclusive, IL1B secr inh inconclusive, ELG1 repair inh inconclusive
COc1ccc(CNCc2cc(OC)ccc2OC)cc1	DT40 TDP1 CPT inconclusive, TDP1 cell noCPT inconclusive (no result: TDP1 inh)
O=c1c2c3c(sc2n2cnnc2n1CCc1ccccc1)CCCC3	DT40 TDP1 CPT inconclusive, TDP1 cell noCPT inconclusive, ELG1 repair inh inconclusive

High-throughput results as filed in PubChem.
